Shown are actives, neighbours in structure and some others; about 3.9% of the full set was active somewhere.
SUMO Mot1 rescue: yeast Mot1-301 growth rescue at high temperature, primary screen, SUMOylation pathway inhibitor project, S. cerevisiae, ATP luminescence, 38.5C. AID 2716, 2010. S. cerevisiae Mot1-301 growth rescue; percent above DMSO median, 100 means doubled. growth rescue, % at 18.8 µM. 1% of 320,000 active;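 active = every valid replicate shows activation above 250% relative to neutral control wells; inactive = the rest, any valid replicate at or below 250%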;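 note: OY570 slx delta 5 strain wells were the positive control but not used for scaling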
CASP6 VEID inh: human caspase-6 inhibitors, primary screen, biochemical, VEID-R110 fluorescence, single point, set 2; P55212; purified caspase-6, Z-VEID-R110 cleavage fluorescence; inhibition, % at 12.5 µM; 0.53% of 350,000 active;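 active = mean inhibition across replicates at least about 35%, with every replicate also reaching that limit, limit read from the data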;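 note: 0% = median of neutral control wells and 100% = no fluorescence left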
NSD2 inh: NSD2 histone methyltransferase inhibitors, primary screen, biochemical, AlphaScreen, single concentration, set 2 | Histone-lysine N-methyltransferase NSD2 (Homo sapiens), O96028 | NSD2 peptide methylation, 120 min | inhibition, % at 12.5 µM | 0.54% of 310,000 active | AID 743445, 2014; in the data active = inhibition above about 50%
CDK5 inh: inhibitors of human CDK5/p35 kinase, primary screen, biochemical, single concentration; inhibition, % at 10 µM; 0.01% of 330,000 active; Cyclin-dependent kinase 5 (Homo sapiens) + Cyclin-dependent kinase 5 activator 1 (Homo …; Recombinant CDK5/p35, ADP-Glo luminescence, 60 min;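 active = highest replicate inhibition of at least 50% and at least 75% of replicates reaching 50%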;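 note: plate controls were DMSO neutral control for no effect and GW8510 at 10 µM for full effect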
N-glyco inh: increase of ERlucT glycosylation luciferase signal, primary screen, N-linked glycosylation inhibitor project, D54 ERlucT cells, luminescence, set 2. D54 ERlucT glycosylation luciferase reporter, 24 h; percent of 100 nM tunicamycin response. reporter increase, % at 12.5 µM. 0.23% of 360,000 active;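 active = mean luciferase reporter signal, scaled so untreated is 0 and the glycosylation-blocking control 100, at or above a set limit in every replicate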;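 note: luciferase carries N-glycosylation sites so blocking glycosylation raises the light; 0% = median of neutral control wells and 100% = median of 100 nM tunicamycin wells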
ALR H2O2 inh: inhibitors of human ALR sulfhydryl oxidase, primary screen, biochemical, H2O2 detection, HRP-luminol luminescence, single point; purified ALR, DTT oxidation; 3.8% of 290,000 active; AID 485317, 2010; FAD-linked sulfhydryl oxidase ALR (Homo sapiens), P55789; inhibition, % (concentration not given with the values);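 active = mean replicate inhibition above about 79%, with every replicate also reaching it, limit read from the data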
Target sequence (P55789 whole entry, looked up): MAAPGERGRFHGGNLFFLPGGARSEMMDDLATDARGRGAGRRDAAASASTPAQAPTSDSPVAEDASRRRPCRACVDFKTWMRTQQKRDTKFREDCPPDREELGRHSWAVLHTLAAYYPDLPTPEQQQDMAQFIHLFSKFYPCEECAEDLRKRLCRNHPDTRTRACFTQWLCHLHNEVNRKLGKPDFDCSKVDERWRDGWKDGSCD
Mot1 SUMO dose: growth restoration of Mot1-301 yeast on galactose, dose response, SUMO pathway inhibitor project, whole organism, S. cerevisiae, ATP luminescence, cherry-picked samples. growth activity, percent, % at 42 µM. 2,300 tested, under 10 active. shares compounds with SUMO Mot1 rescue. S. cerevisiae Mot1-301 galactose growth, 24 h; -100 = growth of slx-deleted rescue strain;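 active = Signal drops as the depositor expects, and the fitted half-maximal dose is no more than ten times the top valid tested dose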;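 note: more negative values mean stronger growth rescue toward the control strain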
* marks the source's active call; other numbers are inactive results; · = no result shown; + = active, no number.

SMILES	SUMO Mot1 rescue	CASP6 VEID inh	NSD2 inh	CDK5 inh	N-glyco inh	ALR H2O2 inh	Mot1 SUMO dose
O=C(C1=C[C@@H](C2CC2)C[C@@H](OCc2ccc(CO)cc2)O1)N1CCCC1	·	-2	·	·	·	·	·
Cc1cc(=O)oc2ccc(OC(=O)CC(C)C)cc12	810*	6	-2	0	0	6	0
C[C@@H]1CN([C@@H](C)CO)C(=O)c2cccc(NS(=O)(=O)c3ccc(Cl)cc3)c2O[C@@H]1CN(C)Cc1ccc(C(F)(F)F)cc1	·	2	·	·	·	·	·
CCOC(=O)N1CCN(c2cc3[nH]c(=S)[nH]c3cc2F)CC1	400*	·	-1	5	0	90*	0
CCOc1ccc(CCN2CN(C3CCCCC3)CNC2=S)cc1OCC	431*	7	1	1	-1	-12	1
Cc1cc(C)n(-c2ccc(C(=O)O)cc2)n1	-18	·	1	-3	2	-4	·
COc1cc(-c2nnc(SCC#CCO)o2)cc(OC)c1OC	967*	3	-2	1	5	-20	1
CCOc1ccc(OCC)c(NC(=O)C2COc3ccccc3O2)c1 (configuration not stated)	824*	·	-1	1	-1	-7	0
O=C(NCCc1cnccn1)C1CCC(=O)N(Cc2ccc(Cl)cc2)C1 (configuration not stated)	523*	1	0	1	2	0	0
C[C@@H]1CN([C@@H](C)CO)C(=O)c2cc(NC(=O)Nc3ccccc3)ccc2O[C@@H]1CN(C)C(=O)NC1CCCCC1	·	2	·	·	·	·	·
Cc1ccc2c(c1)N(CC(=O)NCC1CCCO1)C(=O)C(C)O2 (configuration not stated)	522*	·	-4	0	·	·	0
Cc1ccc(-c2noc(C3CCCN(S(=O)(=O)c4ccc5ccccc5c4)C3)n2)o1 (configuration not stated)	765*	·	2	1	-3	-20	0
CC1=C(C(=O)N2CCOCC2)C(c2ccc(O)cc2)NC(=S)N1 (configuration not stated)	583*	·	-3	1	2	2	0
CN1c2ccc(C3=CCCCC3)cc2[C@@H]2[C@@H](CCN2C(=O)NC2CCCC2)[C@H]1CO	·	1	·	·	·	·	·
COc1cc(NC(=O)CN2CCN(CC(=O)Nc3ccccc3OC)CC2)cc(OC)c1	518*	-3	0	-1	1	0	1
CN(CC(=O)Nc1ccccc1C(F)(F)F)C(=O)COc1ncnc2sccc12	731	0	-1	0	2	-4	·
N#C/C(=C\c1c(N(Cc2ccccc2)Cc2ccccc2)nc2ccccn2c1=O)C(N)=O	·	·	3	1	0	2	0
CCn1cc(C(=O)NCc2ccccn2)c(=O)c2cc(F)c(N3CCN(C)CC3)cc21	388*	·	0	-2	-1	-5	0
O=S(=O)(Nc1ccc(-c2nc3cccnc3s2)cc1)c1cc(F)ccc1F	370*	1	-2	0	0	-6	-1
O=C(Nc1nc2ccccc2s1)c1cccc(S(=O)(=O)N2CCc3ccccc32)c1	+	1	-1	-2	-2	·	0
COc1ccc(CN(C)C[C@H]2OCCCC[C@H](C)Oc3ccc(NS(=O)(=O)c4ccc(F)cc4)cc3C(=O)N([C@H](C)CO)C[C@@H]2C)cc1	·	-3	·	·	·	·	·
C=CCn1c(N)cc(=O)nc1SCC(=O)Nc1ccccc1	15	·	-3	0	1	·	·
CCN(CC)S(=O)(=O)c1ccc(NC(=O)C(C)N(c2ccccc2)S(C)(=O)=O)cc1 (configuration not stated)	+	·	-1	1	-2	-5	0
COCC(=O)N(C)C[C@H]1Oc2ncc(C#Cc3ccccc3)cc2C(=O)N([C@@H](C)CO)C[C@@H]1C	·	-1	·	·	·	·	·

From PubChem BioAssay
